What was measured:
Assay in all cases: log2 ratio of Biotin-Ahx-Ub-VS probe labelling (fragment/DMSO); higher = less target engagement (more negative = stronger competition), active = hit call of the paper (q ≤ 0.05, log2 ratio ≤ -1)
Settings in all cases: compound concentration: 200 uM; treatment time: 3 h
USP19 = target: T1, USP19 (UniProt O94966)
T1 sequence (whole entry): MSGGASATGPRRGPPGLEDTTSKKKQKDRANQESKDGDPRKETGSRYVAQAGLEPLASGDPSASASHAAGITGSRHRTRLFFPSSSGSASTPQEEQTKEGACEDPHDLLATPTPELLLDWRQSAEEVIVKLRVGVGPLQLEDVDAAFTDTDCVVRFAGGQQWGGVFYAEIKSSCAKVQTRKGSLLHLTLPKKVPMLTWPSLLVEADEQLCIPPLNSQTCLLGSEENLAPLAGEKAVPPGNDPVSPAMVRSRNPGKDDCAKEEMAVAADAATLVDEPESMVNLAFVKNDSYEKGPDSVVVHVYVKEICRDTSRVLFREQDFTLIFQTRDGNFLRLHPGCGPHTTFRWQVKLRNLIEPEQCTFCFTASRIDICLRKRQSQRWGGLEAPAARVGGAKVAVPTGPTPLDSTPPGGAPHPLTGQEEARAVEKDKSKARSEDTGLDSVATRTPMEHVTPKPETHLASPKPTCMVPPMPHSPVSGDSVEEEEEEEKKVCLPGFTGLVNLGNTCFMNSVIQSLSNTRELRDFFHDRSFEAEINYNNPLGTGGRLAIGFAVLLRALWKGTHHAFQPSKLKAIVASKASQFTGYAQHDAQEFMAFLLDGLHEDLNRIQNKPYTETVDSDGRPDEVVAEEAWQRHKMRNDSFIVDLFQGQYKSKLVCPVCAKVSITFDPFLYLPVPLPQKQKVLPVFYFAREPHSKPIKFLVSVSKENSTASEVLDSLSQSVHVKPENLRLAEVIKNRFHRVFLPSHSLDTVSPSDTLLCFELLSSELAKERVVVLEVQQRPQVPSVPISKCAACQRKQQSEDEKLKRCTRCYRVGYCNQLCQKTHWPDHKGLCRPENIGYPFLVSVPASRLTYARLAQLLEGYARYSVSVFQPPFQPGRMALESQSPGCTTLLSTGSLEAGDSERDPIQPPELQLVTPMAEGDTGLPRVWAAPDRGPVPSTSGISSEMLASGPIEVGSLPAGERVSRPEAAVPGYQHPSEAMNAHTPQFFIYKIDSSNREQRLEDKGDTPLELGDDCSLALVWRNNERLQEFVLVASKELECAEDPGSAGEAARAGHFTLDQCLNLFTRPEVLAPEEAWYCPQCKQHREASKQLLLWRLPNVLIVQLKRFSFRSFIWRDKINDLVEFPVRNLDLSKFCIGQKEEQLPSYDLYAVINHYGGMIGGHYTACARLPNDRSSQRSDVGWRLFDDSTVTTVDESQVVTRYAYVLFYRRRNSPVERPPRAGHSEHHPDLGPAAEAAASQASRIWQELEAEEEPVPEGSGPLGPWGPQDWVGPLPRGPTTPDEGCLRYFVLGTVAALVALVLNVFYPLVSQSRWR
Outline: (§1)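 Triplicate samples of HEK293T lysate, 495 µg each, received fragment at 200 µM or vehicle for 3 h, followed by Biotin-Ahx-Ub-VS (0.5 µM final) for 1 h. After NeutrAvidin enrichment of labelled DUBs and LysC/trypsin digestion, peptides were run by diaPASEF LC-MS/MS. The values are average log2 fragment/vehicle ratios from global-median-normalised Spectronaut label-free quantities, tested by unpaired t-test on proteins having ≥2 unique peptides.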

USP24 = USP24 (UniProt Q9UPU5)
USP24, sequence (Q9UPU5 whole entry): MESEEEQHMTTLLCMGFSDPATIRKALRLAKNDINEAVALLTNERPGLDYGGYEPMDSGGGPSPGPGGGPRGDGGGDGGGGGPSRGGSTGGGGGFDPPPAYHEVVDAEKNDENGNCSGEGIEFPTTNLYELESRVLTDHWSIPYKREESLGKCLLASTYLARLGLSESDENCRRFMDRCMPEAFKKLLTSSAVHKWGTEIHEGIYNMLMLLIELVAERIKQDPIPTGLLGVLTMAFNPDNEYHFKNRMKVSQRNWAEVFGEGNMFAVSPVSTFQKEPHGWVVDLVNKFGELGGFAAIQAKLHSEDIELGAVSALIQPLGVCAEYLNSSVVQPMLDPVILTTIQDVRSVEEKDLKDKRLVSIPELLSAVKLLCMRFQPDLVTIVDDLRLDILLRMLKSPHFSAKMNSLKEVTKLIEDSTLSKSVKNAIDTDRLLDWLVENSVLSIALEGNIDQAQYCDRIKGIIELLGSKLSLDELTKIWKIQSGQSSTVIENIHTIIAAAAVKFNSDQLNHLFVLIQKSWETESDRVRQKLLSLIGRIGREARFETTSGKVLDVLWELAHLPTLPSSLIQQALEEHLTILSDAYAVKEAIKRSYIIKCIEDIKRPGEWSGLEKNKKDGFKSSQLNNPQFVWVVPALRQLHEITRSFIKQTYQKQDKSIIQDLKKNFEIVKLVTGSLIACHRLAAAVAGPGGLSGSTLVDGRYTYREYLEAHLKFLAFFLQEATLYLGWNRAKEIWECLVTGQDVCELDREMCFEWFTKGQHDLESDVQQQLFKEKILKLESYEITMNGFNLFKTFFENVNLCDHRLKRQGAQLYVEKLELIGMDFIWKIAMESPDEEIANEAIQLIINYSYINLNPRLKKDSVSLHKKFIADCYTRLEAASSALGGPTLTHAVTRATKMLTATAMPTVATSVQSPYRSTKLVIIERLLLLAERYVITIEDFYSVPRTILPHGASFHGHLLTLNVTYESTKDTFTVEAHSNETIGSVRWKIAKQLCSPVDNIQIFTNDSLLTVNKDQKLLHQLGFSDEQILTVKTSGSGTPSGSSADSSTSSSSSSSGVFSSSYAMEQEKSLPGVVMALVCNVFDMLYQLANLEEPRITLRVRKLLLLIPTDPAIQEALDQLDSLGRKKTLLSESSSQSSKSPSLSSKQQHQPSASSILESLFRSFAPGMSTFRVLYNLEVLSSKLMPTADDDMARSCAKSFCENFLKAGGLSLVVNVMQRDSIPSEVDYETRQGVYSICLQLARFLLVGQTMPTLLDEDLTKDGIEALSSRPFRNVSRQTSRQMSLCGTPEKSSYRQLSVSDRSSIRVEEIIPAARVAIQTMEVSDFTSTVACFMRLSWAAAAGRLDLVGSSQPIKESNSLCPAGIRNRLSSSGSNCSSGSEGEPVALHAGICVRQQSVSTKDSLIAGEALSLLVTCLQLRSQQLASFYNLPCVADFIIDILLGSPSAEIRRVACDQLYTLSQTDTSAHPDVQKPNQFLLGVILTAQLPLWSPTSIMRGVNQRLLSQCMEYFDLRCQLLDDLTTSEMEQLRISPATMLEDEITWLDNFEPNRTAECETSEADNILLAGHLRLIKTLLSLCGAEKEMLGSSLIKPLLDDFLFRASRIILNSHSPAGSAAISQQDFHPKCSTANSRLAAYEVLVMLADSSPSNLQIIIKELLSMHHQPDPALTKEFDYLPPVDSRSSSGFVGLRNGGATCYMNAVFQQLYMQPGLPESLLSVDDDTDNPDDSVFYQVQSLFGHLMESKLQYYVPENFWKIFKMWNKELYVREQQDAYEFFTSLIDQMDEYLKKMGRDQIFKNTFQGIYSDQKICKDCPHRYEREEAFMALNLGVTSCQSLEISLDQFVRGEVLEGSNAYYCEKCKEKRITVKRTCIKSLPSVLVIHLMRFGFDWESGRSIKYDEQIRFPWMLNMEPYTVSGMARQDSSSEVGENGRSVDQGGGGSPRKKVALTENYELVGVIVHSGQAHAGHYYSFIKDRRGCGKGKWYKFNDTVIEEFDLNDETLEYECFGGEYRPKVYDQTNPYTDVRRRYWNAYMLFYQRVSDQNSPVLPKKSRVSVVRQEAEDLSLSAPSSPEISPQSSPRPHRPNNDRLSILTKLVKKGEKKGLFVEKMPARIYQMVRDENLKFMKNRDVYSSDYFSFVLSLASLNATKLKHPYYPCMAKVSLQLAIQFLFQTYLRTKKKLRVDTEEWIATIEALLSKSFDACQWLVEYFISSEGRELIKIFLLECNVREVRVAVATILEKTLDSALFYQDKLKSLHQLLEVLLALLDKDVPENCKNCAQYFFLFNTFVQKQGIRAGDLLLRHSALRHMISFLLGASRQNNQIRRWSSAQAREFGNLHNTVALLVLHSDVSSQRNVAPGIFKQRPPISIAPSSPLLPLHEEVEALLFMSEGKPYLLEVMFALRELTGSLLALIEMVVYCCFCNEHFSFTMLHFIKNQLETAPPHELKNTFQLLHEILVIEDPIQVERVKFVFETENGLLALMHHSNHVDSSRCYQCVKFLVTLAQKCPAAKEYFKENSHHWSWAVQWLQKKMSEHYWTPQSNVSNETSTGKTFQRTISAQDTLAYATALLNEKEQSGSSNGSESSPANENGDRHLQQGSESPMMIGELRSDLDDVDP
Outline: as §1

USP25 = target: T2, USP25 (UniProt Q9UHP3)
T2 sequence (whole entry): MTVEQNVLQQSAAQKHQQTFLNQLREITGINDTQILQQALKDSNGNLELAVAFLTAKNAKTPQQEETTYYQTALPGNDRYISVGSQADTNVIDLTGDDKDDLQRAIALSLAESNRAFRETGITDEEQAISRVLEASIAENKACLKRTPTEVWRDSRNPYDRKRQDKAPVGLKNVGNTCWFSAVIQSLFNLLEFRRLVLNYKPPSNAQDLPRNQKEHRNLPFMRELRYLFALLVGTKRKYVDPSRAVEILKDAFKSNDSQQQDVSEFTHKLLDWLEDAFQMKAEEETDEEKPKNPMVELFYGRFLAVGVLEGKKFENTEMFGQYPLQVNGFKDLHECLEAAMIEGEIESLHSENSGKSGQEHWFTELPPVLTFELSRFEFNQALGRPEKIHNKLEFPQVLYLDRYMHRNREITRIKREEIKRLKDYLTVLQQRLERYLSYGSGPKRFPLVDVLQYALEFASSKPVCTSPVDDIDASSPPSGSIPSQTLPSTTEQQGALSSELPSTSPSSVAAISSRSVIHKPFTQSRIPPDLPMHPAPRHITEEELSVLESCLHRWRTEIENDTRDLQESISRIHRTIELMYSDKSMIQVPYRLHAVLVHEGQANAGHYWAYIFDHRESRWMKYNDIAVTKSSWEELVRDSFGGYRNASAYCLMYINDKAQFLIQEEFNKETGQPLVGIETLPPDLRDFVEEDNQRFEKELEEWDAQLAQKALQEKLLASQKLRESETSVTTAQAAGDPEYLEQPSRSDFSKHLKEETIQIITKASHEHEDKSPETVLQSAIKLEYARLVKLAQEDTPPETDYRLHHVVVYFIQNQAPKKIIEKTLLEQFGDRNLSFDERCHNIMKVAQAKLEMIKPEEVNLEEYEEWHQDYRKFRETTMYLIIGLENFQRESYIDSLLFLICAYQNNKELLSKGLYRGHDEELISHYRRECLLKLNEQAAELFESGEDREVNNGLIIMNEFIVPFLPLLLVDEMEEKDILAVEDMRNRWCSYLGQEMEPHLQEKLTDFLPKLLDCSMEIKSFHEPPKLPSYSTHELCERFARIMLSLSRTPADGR
Outline: as §1

USP28 = target: T3, USP28 (UniProt Q96RU2)
T3 sequence (whole entry): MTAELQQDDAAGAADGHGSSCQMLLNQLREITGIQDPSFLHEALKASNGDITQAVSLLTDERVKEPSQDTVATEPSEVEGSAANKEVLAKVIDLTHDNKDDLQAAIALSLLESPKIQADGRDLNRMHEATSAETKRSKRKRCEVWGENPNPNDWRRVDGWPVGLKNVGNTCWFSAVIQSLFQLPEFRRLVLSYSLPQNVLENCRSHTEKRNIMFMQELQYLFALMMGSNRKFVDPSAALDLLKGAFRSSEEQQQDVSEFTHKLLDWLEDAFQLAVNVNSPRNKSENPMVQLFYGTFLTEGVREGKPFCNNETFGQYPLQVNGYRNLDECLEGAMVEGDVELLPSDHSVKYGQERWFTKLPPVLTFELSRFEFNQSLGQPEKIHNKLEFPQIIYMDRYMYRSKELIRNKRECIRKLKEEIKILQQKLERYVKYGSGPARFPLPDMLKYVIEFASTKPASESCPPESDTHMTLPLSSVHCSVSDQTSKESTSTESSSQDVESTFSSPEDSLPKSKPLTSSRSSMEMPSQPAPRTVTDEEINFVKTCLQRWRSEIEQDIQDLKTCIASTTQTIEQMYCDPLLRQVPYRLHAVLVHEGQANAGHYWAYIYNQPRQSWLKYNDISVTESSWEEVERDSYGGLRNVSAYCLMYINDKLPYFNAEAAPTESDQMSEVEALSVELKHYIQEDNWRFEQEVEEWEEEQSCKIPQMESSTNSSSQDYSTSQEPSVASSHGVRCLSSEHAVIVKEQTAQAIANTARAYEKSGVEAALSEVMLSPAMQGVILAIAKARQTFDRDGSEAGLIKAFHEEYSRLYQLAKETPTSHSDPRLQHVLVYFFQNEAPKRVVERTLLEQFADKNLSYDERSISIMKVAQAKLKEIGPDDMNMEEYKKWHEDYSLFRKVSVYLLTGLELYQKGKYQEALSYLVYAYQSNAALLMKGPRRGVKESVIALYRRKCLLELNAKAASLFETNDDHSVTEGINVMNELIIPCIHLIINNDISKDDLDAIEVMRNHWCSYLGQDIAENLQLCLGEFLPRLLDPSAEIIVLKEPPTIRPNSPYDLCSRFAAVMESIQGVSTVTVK
Outline: as §1

Measured: log2 ratio of Biotin-Ahx-Ub-VS probe labelling

Cc1cccnc1NC(=O)C1CCN(C(=O)CCl)CC1.Cl
inactive: USP19 -0.314 | USP24 -0.409 | USP25 -0.184 | USP28 -0.564

— the supplement of paper PMC11732987, “Enantioselective OTUD7B fragment discovery through chemoproteomics screening and high-throughput optimisation” (Communications Chemistry, 2025)
